Source: PubChem BioAssay
An excerpt weighted towards active compounds, which were near 10% of everything screened.
BAZ2B block: BAZ2B (human) inhibition; AlphaScreen BAZ2B-H3K14Ac peptide displacement; Potency, µM (series often up to 114 µM), without a hit: top-dose activity change, negative = inhibition, usual class: inhibitors; actives 4.4% (n = 360,000); AID 504333; note: % is set by controls: 0 for no effect and ±100 for the full control effect; nearly all actives have a fitted effect of over 60% in size
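AlphaScreen displacement: compounds (up to 110uM) incubated 30 min at room temperature with a preformed 50 nM BAZ2B/50 nM biotinylated H3K14Ac peptide complex in PBS pH 7.4 with Tween-20. Donor and acceptor beads at 10 ug/mL final added, 20 min light-protected before reading.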
JMJD2A Tudor inh: blocks the human JMJD2A Tudor domain | O75164 | AlphaScreen JMJD2A-Tudor / H3K4me3 peptide binding | Potency, µM (highest dose often 114 µM), inactives show top-dose activity change, negative = inhibition, hits mostly inhibitors | actives 4.4% (n = 390,000) | AID 504339; note: % is set by controls: 0 for no effect and ±100 for the full control effect; nearly all actives have a fitted effect of over 50% in size
Target sequence (O75164 whole entry, looked up, the tested form may be a part): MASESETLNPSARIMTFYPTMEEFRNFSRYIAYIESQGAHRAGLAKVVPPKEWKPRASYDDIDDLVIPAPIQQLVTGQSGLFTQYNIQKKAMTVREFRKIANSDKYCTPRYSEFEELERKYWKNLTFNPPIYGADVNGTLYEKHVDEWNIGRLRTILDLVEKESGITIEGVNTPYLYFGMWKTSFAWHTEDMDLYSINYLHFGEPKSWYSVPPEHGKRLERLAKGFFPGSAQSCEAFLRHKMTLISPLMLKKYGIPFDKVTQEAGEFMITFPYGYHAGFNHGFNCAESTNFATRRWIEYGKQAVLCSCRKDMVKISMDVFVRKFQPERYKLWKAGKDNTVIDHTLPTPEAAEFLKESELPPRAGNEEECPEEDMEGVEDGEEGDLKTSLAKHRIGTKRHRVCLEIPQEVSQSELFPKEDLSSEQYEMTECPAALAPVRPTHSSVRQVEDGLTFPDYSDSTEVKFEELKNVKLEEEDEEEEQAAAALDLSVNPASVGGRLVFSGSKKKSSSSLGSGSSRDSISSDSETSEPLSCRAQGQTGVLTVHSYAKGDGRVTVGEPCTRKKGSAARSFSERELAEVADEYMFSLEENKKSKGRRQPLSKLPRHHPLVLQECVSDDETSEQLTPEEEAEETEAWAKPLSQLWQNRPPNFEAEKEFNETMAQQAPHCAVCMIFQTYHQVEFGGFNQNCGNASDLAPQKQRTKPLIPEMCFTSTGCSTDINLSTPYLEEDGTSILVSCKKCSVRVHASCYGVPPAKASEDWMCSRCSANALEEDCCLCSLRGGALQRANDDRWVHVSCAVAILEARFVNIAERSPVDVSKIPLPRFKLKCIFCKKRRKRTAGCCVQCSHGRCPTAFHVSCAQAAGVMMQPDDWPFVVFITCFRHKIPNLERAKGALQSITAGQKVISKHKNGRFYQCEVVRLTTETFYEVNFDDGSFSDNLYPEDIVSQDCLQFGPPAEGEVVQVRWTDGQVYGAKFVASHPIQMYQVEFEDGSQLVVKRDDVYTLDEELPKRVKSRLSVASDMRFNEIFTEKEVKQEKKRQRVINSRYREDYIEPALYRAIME
GLS inhibitor: inhibitors of human glutaminase (GLS) | GLS enzymatic activity, qHTS titration | Potency, µM (series often up to 45.5 µM), without a hit: at the highest dose activity change, negative = inhibition, actives largely listed as inhibitors | actives 0.21% (n = 410,000) | AID 624170; note: % is set by controls: 0 for no effect and ±100 for the full control effect
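hKGA in 45 mM KH2PO4 (pH 8.2), 0.02% Tween-20 with compound, then 1mM L-Glutamine (stock as added) plus glutamate oxidase/HRP/Amplex red coupling mix. Fluorescence read initially and after 30 min at RT; signal change reflects glutamate formation.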
HP1b binding inh: inhibitors of HP1-beta chromodomain binding to methylated histone tails. AID 540317. P83916. AlphaScreen HP1-beta / biotin-H3K9me3 peptide binding. actives 0.56% (n = 390,000). Potency, µM (titrated, usually from 114 µM), without a hit: at the top dose activity change, negative = inhibition, hits mostly inhibitors; note: nearly all actives have a fitted effect of over 70% in size
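AlphaScreen: HP1-beta (50 nM) preformed 30 min with biotin-H3(1-18)K9me3 peptide (50 nM) in PBS pH 7.4, 0.01% Tween-20. Compound added for 30 min at RT, then streptavidin donor/nickel chelate acceptor beads (10 ug/mL) for 30 min.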
G9a block: G9a (human) methyltransferase inhibition. Q96KQ7. G9a H3K9 monomethylation, AlphaScreen, 2 h. Potency, µM (series often up to 102 µM), for inactives: at the highest dose activity, negative = inhibition, most hits filed as inhibitors. actives 8.8% (n = 350,000). AID 504332; note: % is set by controls: 0 for no effect and ±100 for the full control effect; nearly all actives have a fitted effect of over 75% in size
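Step 1: enzyme (final 20 nM) with compound, 15 min RT. Step 2: substrate peptide 500 nM and SAM 20 uM, 2 h RT. Step 3: anti-H3K9me1 antibody and AlphaScreen beads, 10 min, then plate read.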
The depositor's hits bear a star; ? = inconclusive; . = no result shown; [ ] = another dose, or the depositor's remark. Calls come from the whole dose curve; as a rule, active = well fitted curve in the direction sought with a large enough effect; inconclusive = small, poorly fitted or top-dose-only effect, or another doubt; inactive = no such curve, though single readings can be large; an effect the other way counts as inactive or inconclusive. Potency is the fitted concentration of half-maximal effect.

SMILES | BAZ2B block | JMJD2A Tudor inh | GLS inhibitor | HP1b binding inh | G9a block
CS(=O)(=O)c1ccc2nc(NC(=O)C3CC(=O)N(c4ccc(F)cc4)C3)sc2c1 (stereo not given) | -16.8% | -6.0% | -10.3% | 28.8% | ?
CCOC(=O)N1CCc2c(sc(NCc3ccc(OC)c(OC)c3OC)c2C(=O)Nc2ccc(OC)cc2OC)C1 | ? | ? | 7.5% | ? | 7.08µM*
Nc1nc(-c2cc3c(cc2Cl)OCCO3)cs1 | ? | -22.8% | -5.0% | 4.9% | 14.1µM*
COc1cccc(/C=C2\SC(=S)N(CC3CCCO3)C2=O)c1 (stereo not given) | 8.91µM* | ? | 0.9% | -51.6% | 28.2µM*
CCOc1cc(C(N)=O)cc(Br)c1OCc1ccccc1 | -14.9% | -15.5% | -1.8% | 29.5% | .
O=c1c(-c2cc(F)cc(F)c2)nc2cnc(N3CCOCC3)nc2n1C1CC1 | . | . | . | . | -5.8%[12.7 µM]
O=C1c2ccccc2-c2onc3c(Br)cc(NC4CCCCC4)c1c23 | -25.3% | -33.8% | -1.8% | -8.4% | -32.9%[59 µM]
COc1ccc(C=C(C#N)C(=O)c2ccccc2)cc1 | . | . | 10.7% | . | .
Cc1cccc(C)c1Nc1nnc(SCC(=O)c2ccc(Br)s2)s1 | -7.5% | ? | 16.2% | ? | -14.8%[59 µM]
O=C1c2ccccc2-c2onc3c(N4CCN(C5CCCCC5)CC4)cc(NCCO)c1c23 | 31.6µM* | ? | -10.6% | ? | -43.1%[59 µM]
CCCn1c(SCC(=O)Nc2ccc(S(=O)(=O)N3CCOCC3)cc2)n[nH]c1=O | . | . | 0.5% | . | .
Fc1ccccc1C1c2[nH]c3ccccc3c2CCN1Cc1cccn1-c1ncccn1 (stereo not given) | 31.6µM* | ? | 11.0% | ? | .
O=C1/C(=C\c2cc([N+](=O)[O-])ccc2O)SC(=S)N1Cc1ccc(Cl)cc1 | 25.1µM* | 35.5µM* | 1.3% | -22.3% | 20µM*
Cc1nc2ccccc2c2ncccc12 | 8.5% | 5.7% | 2.6% | 52.1% | -6.9%
COC(=O)c1cccc(-n2sc3ccccc3c2=O)c1 | 6.31µM* | 14.1µM* | 11.2µM* | -28.0% | 7.7%[0.501 µM]
CC(NC(=O)c1cccs1)c1n[nH]c(=S)n1C (stereo not given) | 4.7% | 8.91µM* | 0.7% | -11.1% | ?
CCc1ccc(NC(=O)COC(=O)CN2C(=O)COc3ccccc32)cc1 | 14.4% | -6.2% | -0.7% | 43.4% | 8.8%[59 µM]
COc1ccc(-c2oc3ncnc(NCCCN(C)C)c3c2-c2ccc(OC)cc2)cc1 | -19.9% | ? | 5.6% | 14.5% | -6.7%
COc1ccc([C@H]2CC(=O)C=C(c3cccc4c3Oc3ccccc3S4)C2)cc1OC | -28.5% | -23.2% | -6.1% | -15.5% | 0.2%[0.501 µM]
c1ccc(-c2nc(NCc3ccco3)c3oc4ccccc4c3n2)cc1 | ? | 89.1µM* | 2.0% | 8.7% | ?
Cc1cccc(OCC(O)CN2CCN(c3ccccn3)CC2)c1C (stereo not given) | -20.8%[57.1 µM] | 79.4µM* | 19.4% | 2.1% | 44.7µM*
Cc1ccc(S(=O)(=O)Nc2csc(C)c2C(=O)O)cc1 | 44.7µM* | -14.6% | 8.9% | 18.6% | 39.8µM*
CCOC(=O)C1CCN(C(=O)C2CCN(c3nnc(C)c4c(C)n(-c5ccccc5)nc34)CC2)CC1 | 14.6% | -17.2% | -0.7% | 66.9% | 9.8%[59 µM]
Cc1oc(-c2ccc3c(c2)OCCO3)cc1C(=O)NC(Cc1ccccc1)C(=O)O (stereo not given) | ? | -14.8% | 4.0% | 19.7% | 35.5µM*
COc1cccc(NC(=O)CSc2nc3c(oc4ccccc43)c(=O)n2Cc2ccco2)c1 | 2.6% | -9.5% | -12.8% | 23.2% | -0.9%[59 µM]
CCOC(=O)c1cnn(-c2ccc(C(=O)Nc3ccc(C(C)=O)cc3)cc2)c1N | -1.0% | -6.7% | -16.6% | 34.9% | 0.2%[59 µM]
O=C(CN1CCOCC1)NNC(=O)c1ccc([N+](=O)[O-])cc1 | -18.8% | 4.3% | 9.6% | 6.0%[57 µM] | 50.1µM*
Cc1ccc2nc(-c3cc(N)cc(N)c3)oc2c1 | 50.1µM* | ? | 39.1% | -29.8% | -42.0%[59 µM]
CCc1ccc2nc3sc(C(=O)N4CCc5ccccc54)c(N)c3cc2c1 | -9.6% | . | . | . | 50.1µM*
